Source: PubChem BioAssay
Tau fibril FP: blocks human tau fibril formation measured by polarization. hit rate 0.39% among 280,000. Potency, µM (highest dose often 57.7 µM), hits mostly inhibitors. K18 P301L tau heparin fibrillization, Alexa594 FP, 6 h. P10636. AID 1468; note: nearly all actives have a fitted effect of over 55% in size
Target sequence (P10636 561-689 P618L limits assumed): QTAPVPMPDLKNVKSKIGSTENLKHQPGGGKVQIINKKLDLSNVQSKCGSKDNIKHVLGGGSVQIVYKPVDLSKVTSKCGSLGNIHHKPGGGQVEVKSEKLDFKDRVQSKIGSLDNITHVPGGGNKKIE
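K18 P301L tau (15 uM unlabeled/0.24 uM Alexa 594-labeled, final) + compound + heparin 20 uM final; 100 mM NaOAc pH 7; 6 hr 37 C; ThT 30 uM final added, 1 hr RT; FP ex 555/em 632 nm.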
Tau fibril ThT: inhibitors of human tau fibril formation, thioflavin T binding; recombinant tau K18 P301L, heparin-induced fibrillization, ThT fluorescence; Potency, µM (doses to about 57.4 µM), actives largely listed as inhibitors; P10636; AID 1460; hit rate 2.1% among 270,000; note: nearly all actives have a fitted effect of over 55% in size
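Heparin-induced (20 uM) aggregation of recombinant human K18 P301L tau, 15 uM unlabeled with 0.24 uM labeled, pH 7 acetate buffer, 6 hr at 37 C with compound. Fibrils quantified by 30 uM ThT fluorescence after 1 hr ambient incubation.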
FBPA coupling cs: inhibits coupling enzyme system, counter-screen for aldolase hits. coupling enzyme system counterscreen, AmpLite Red fluorescence. activity change, negative = inhibition, % at 58.2 µM, hits read low. hit rate 0.67% among 290,000. AID 2472; in the data active = activity change below about -30%
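Compounds tested against the coupling enzymes alone at 57.5 uM final; readout was AmpLite Red fluorescence (525/598 nm) after 20 min at RT.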
Tau fluor counter: counter-screen for tau fibril formation inhibitors; Potency, µM (series often up to 57.7 µM); tau K18 P301L (four-repeat tau fragment) Alexa594 fluorescence, heparin fibrillization; hit rate 0.93% among 280,000; note: nearly all actives have a fitted effect of over 55% in size
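Human K18 P301L tau (15 uM unlabeled plus 0.24 uM Alexa 594-labeled, final) in 100 mM sodium acetate pH 7 was mixed with compound and 20 uM heparin and incubated 6 hr at 37 C.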
Sfp PPTase inh: blocks B. subtilis Sfp PPTase activity | hit rate 3.5% among 310,000 | Biochemical Sfp PPTase activity, qHTS | Potency, µM, hits mostly inhibitors;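 note: the enzyme is Sfp with the accession as filed and its product quenches rhodamine fluorescence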
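Compounds were incubated with enzyme (final 15 nM) for 15 min at room temperature before substrate addition started the reaction. Fluorescence at 525 nm excitation, 598 nm emission was recorded immediately and after 30 minutes.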
Large screens that a line does not name were inactive; ! = a repeat was not active; [ ] = another dose, or the depositor's remark. Hits are enriched below; roughly 5.2% of the tested compounds scored in any of these assays. Unless noted, calls come from the whole dose curve; as a rule, active = well fitted curve in the direction sought with a large enough effect; inconclusive = small, poorly fitted or top-dose-only effect, or another doubt; inactive = no such curve, though single readings can be large; an effect the other way counts as inactive or inconclusive.

COc1ccc(/C=C/C(=O)c2ccc3ccccc3c2O)cc1CN1CCOCC1	Tau fibril ThT 15.8µM, Sfp PPTase inh inconclusive
CC(C)N1CCc2[nH]c(=S)[nH]c(=O)c2C1	Sfp PPTase inh 44.7µM
Cc1ccc(/C=C/C(=O)NCCc2c[nH]c3ccccc23)o1	Tau fibril ThT inconclusive, Sfp PPTase inh 28.2µM
COc1ccc(F)cc1S(=O)(=O)NCC(c1ccco1)S(=O)(=O)c1cccs1 (stereo not drawn)	none (no result: FBPA coupling cs, Sfp PPTase inh)
COc1ccc(C2c3c(-c4ccccc4O)n[nH]c3C(=O)N2CCc2ccccc2)cc1 (stereo not drawn)	Tau fibril FP inconclusive, Tau fluor counter inconclusive (no result: FBPA coupling cs, Sfp PPTase inh)
COc1ccc(NC(=S)N/N=C2\CC(C)(C)Oc3ccc(O)cc32)cc1	Tau fibril ThT inconclusive, Tau fluor counter 28µM[quencher]
CC1=NN(c2ccccc2)C(=O)/C1=C/c1c(O)n(-c2ccc(F)cc2)[nH]c1=O	Tau fibril ThT 4.5µM, Tau fluor counter 13µM[quencher]
CC(CCc1ccco1)NC(=O)Cn1ncc2c1-c1ccccc1OC2 (stereo not drawn)	Sfp PPTase inh 50µM
CC(=O)Nc1ccc(-c2cc(-c3ccccc3)nc(-c3ccccc3)n2)cc1	Tau fibril FP 3.55µM, Tau fluor counter inconclusive
CCc1ccc(-c2nc3cc(NC(=O)c4ccc(F)cc4)ccc3o2)cc1	Tau fibril ThT inconclusive (no result: FBPA coupling cs, Sfp PPTase inh)
COc1cc(C(=O)N2CCc3c([nH]c4ccccc34)C2c2ccc(C)cc2)cc(OC)c1OC (stereo not drawn)	none (no result: FBPA coupling cs, Sfp PPTase inh)
COC(=O)CCC(=O)OC1(C)C(=O)C=C2C=C(C3CC3)N(C3CC3)C=C2C1=O (stereo not drawn)	Tau fibril FP inconclusive, Tau fibril ThT inconclusive, FBPA coupling cs -47!
C=CCn1c(N/N=C/c2ccc(O)cc2)nc2ccccc2c1=O	Tau fibril FP inconclusive, Tau fluor counter 16µM[quencher]
CNC(=S)NCCCCc1cnc[nH]1	Sfp PPTase inh inconclusive (no result: Tau fibril FP, Tau fibril ThT, Tau fluor counter)
COc1ccc(-c2c(C(=O)O)nc3ccccc3c2C(=O)O)cc1	FBPA coupling cs -34.1
CC(=O)NCCCC[C@H](NC(=O)OC(C)(C)C)C(=O)Nc1ccc2c(C(F)(F)F)cc(=O)oc2c1	none (no result: Tau fibril FP, Tau fibril ThT, Tau fluor counter)
COCCCn1c(O)c(/C=C2\N=C(C#N)C(=Nc3ccc(C)cc3)O2)sc1=S	Tau fibril FP inconclusive, Tau fibril ThT 11.2µM, Tau fluor counter inconclusive, Sfp PPTase inh 12.6µM
Cc1sc(C(C2C(=O)CC(C)(C)CC2=O)C2C(=O)CC(C)(C)CC2=O)cc1[N+](=O)[O-]	Tau fibril ThT inconclusive, Sfp PPTase inh 6.3µM
C#CCN(Cc1ccco1)C(=O)c1cc(COc2ccc(F)cc2Cl)on1	Tau fibril ThT 13µM, Sfp PPTase inh 13µM
Cc1cccc(OCCn2c(-c3ccco3)nc3ccccc32)c1	Tau fibril ThT inconclusive, Sfp PPTase inh inconclusive (no result: FBPA coupling cs)
COc1cc(-c2nc3cnccn3c2Nc2ccc(C(C)C)cc2)ccc1O	Tau fluor counter inconclusive
COc1ccc(NC(=O)c2cccs2)cc1	none
Cc1ccn2c(c1)nc(=O)c1cc(S(=O)(=O)N3CCC(C)CC3)c(Cl)cc12	none (no result: FBPA coupling cs, Sfp PPTase inh)
COc1ccccc1CCNC(=O)CSc1ccc(-c2ccco2)nn1	Tau fibril ThT inconclusive, Sfp PPTase inh 22µM
CCN(CC)c1ccc(/C=C(\C#N)C(=O)c2ccc(Br)cc2)cc1	Tau fibril ThT inconclusive, Tau fluor counter inconclusive
Cc1ccc(NC(=S)Nc2cccc3cnccc23)cc1	Tau fibril FP inconclusive, Tau fibril ThT inconclusive, FBPA coupling cs -38, Sfp PPTase inh 45µM
COC(=O)c1c(C(=O)OC)c2cccc3cc(-c4ccccc4)c4ccc1c4n32	Tau fibril ThT 3.5µM, Tau fluor counter inconclusive
COc1ccccc1/C=C/C(=O)Nc1ccc(N2CCOCC2)cc1	Tau fibril ThT 2.51µM, Tau fluor counter inconclusive
O=C1c2cccc3cccc(c23)C(=O)N1c1ccncc1	none
COC(=O)C1=C[C@@H](C(=O)OC)[C@@H]2C3=C(C(=O)[C@@]2(C)NC(=O)c2ccccc2)[C@H](C)[C@@H]2C(=O)N(c4ccccc4)C(=O)[C@@H]2[C@@H]3C1	none (no result: Tau fibril FP, Tau fibril ThT, Tau fluor counter)
COc1ccc(NC(=O)CC2C(=O)N(c3ccc(C)cc3)C(=O)N2C2CCCC2)cc1 (stereo not drawn)	none (no result: FBPA coupling cs, Sfp PPTase inh)
O=C(c1ccc(Cl)cc1)N1CCC(c2nc3ccccc3o2)CC1	none (no result: FBPA coupling cs, Sfp PPTase inh)
